Hits are enriched below; roughly 18% of the tested compounds scored in any of these assays.
CtBP-E1A blk = blocks the CtBP interaction with E1A. AID 651724. activity change, % (test concentration not listed). AlphaScreen GST-E1A/His-CtBP binding, 1536-well; active compounds read low. 0.49% of 340,000 active; in the data active = activity change below about -65%; inconclusive = mostly about -30% to -63%
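GST-E1A and His-tagged CtBP (125 nM each as 5X stock) were preincubated with pin-transferred compound for 2 h at 37 °C in the dark, then glutathione donor and nickel acceptor beads were added for 1 h before AlphaScreen reading.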
TDP1 block = inhibitors of human tyrosyl-DNA phosphodiesterase TDP1; Q9NUW8; recombinant TDP1, AlphaScreen DNA substrate cleavage; Potency, µM (highest dose often 130 µM), for inactives: at the top dose activity change, negative = inhibition, hits mostly inhibitors; 0.28% of 350,000 active; also: potency is read from the fitted curve at half-maximal effect; nearly all actives have a fitted effect of over 40% in size
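Steps: enzyme plus compound, 15 min RT; add biotin/phosphotyrosine-FITC oligonucleotide (15 nM final), react 5 min; add donor/acceptor beads (10 ug/ml final), 10 min; read AlphaScreen. Tdp1 at 1 nM final.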
Six1-Eya2 blk = Six1/Eya2 interaction inhibition | 0.56% of 360,000 active | activity change, % (test concentration not listed) | AlphaScreen GST-Six1/His-Eya2 binding, biochemical; active compounds read low | AID 651725; in the data active = activity change below about -65%; inconclusive = mostly about -30% to -63%
Target sequence (O00167 whole entry, looked up): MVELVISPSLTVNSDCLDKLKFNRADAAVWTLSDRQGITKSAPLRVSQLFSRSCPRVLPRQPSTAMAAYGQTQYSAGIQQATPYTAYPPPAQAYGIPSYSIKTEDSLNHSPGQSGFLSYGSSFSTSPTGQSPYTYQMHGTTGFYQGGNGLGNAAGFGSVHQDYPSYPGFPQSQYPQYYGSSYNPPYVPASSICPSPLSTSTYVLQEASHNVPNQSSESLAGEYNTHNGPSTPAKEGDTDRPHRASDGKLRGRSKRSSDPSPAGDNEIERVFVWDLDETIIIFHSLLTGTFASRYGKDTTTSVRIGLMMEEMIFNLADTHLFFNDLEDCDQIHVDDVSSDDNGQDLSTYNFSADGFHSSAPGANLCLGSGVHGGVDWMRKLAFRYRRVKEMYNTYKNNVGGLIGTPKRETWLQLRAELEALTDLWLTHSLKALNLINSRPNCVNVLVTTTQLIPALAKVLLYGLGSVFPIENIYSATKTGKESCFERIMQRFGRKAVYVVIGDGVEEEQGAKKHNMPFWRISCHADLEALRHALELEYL
Target sequence (Q15475 whole entry, looked up): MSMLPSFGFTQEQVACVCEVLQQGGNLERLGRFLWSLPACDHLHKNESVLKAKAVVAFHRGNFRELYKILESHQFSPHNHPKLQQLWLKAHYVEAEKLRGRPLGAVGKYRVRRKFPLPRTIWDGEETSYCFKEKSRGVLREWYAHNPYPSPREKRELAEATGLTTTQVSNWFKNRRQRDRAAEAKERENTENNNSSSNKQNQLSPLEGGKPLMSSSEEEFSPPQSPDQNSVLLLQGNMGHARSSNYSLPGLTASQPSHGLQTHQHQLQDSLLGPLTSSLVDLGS
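Six1/Eya2 binding was read as AlphaScreen signal after compounds were pinned into GST-Six1 plus His-tagged Eya2 (5X stock 250/500 nM) in pH 8.0 Tris/NaCl/TCEP buffer, beads added, then incubated 1 h, 37 C, dark.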
IL-1B inflam inh = inhibitors of inflammasome signaling (IL-1 beta secretion) | 4.7% of 360,000 active | activity change, % at 57.5 µM | THP-1 LPS/ATP IL-1B secretion, AlphaLISA, 16 h; active compounds read low | AID 743279; in the data active = activity change below about -50%; inconclusive = mostly about -30% to -49%
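Secreted IL-1B measured by AlphaLISA bead assay after 16 h compound exposure of THP-1 cells; compounds (final up to 57.5 uM) added 1 h before LPS (250 ng/mL) and ATP (1.25 mM) stimulation; lower signal means less secretion.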
DT40 TDP1 no CPT = qHTS for Inhibitors of human tyrosyl-DNA phosphodiesterase 1 (TDP1): qHTS in cells in absence of CPT; DT40 Tdp1-/- hTDP1 cells, no CPT, ATP luminescence, 48 h; Potency, µM (series often up to 46.2 µM), for the others: at the highest dose activity change, negative = growth inhibition, usual class: inhibitors; 15% of 420,000 active; AID 686978, 2013; also: potency is read from the fitted curve at half-maximal effect; nearly all actives have a fitted effect of over 55% in size
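A cellular qHTS used chicken DT40 cells lacking endogenous Tdp1 but carrying stably transfected human TDP1. Compounds were applied without camptothecin, and cell growth kinetics were judged by ATP-dependent luminescence after ≥48 hr.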
TDP1 cell CPT = growth inhibition of DT40 Tdp1-/-;hTDP1 cells with camptothecin (screen for TDP1 inhibitors); chicken DT40 Tdp1-/-;hTDP1 cells + 20 nM CPT, ATP luminescence, 48 h; Potency, µM (top dose mostly 46.2 µM), inactives show at the top dose activity change, negative = growth inhibition, actives largely listed as inhibitors; 12% of 420,000 active; also: potency is read from the fitted curve at half-maximal effect; nearly all actives have a fitted effect of over 55% in size
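Chicken DT40 Tdp1-/- cells complemented with human TDP1, 400 cells/well, exposed to compounds plus 20 nM camptothecin for at least 48 h at 37 C; viability read as ATP content by CellTiter-Glo luminescence.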
* marks the source's active call; other numbers are inactive results; ? = inconclusive; / = no result given; [ ] = another dose, or the depositor's remark. Unless noted, calls follow the shape of the dose curve; as a rule, active = well fitted curve in the direction sought with a large enough effect; inconclusive = small, poorly fitted or top-dose-only effect, or another doubt; inactive = no such curve, though single readings can be large; an effect the other way counts as inactive or inconclusive. % is scaled to controls: 0 for no effect and ±100 for the full control effect.

SMILES | CtBP-E1A blk | TDP1 block | Six1-Eya2 blk | IL-1B inflam inh | DT40 TDP1 no CPT | TDP1 cell CPT
Cc1ccccc1Cn1ccc(NC(=O)c2cc3ncc(Br)cn3n2)n1 | / | ? | 9 | 3 | 3% | 7%
CCCCNC(=S)NNC(=O)c1ccncc1 | 4 | 6% | -1 | 9 | -15% | -1%
Cc1ccc2nc(N3CCC(C(=O)NCc4ccc(F)cc4)CC3)[nH]c2c1 | / | 0% | / | / | ? | ?
Cc1ccccc1CSCc1nc(N)nc(Nc2ccccc2C)n1 | -5 | 5% | -6 | -19 | ? | ?
COc1cccc(C(=O)N2N=C(c3ccccn3)CC2(O)C(F)(F)F)c1 (stereo unspecified) | ? | 6% | -22 | 123 | 4.6µM* | 21µM*
CCOC(=O)C1=C(C)N(C)C(C)=C(C(=O)OCC)C1c1ccc(Cl)cc1 | 23 | 3% | 7 | ? | ? | ?
CCOC(=O)C1CCCN(S(=O)(=O)c2cc(C(=O)OC)n(C)c2)C1 (stereo unspecified) | 4 | / | 6 | 20 | 16µM* | 16µM*
CCOCCCN(C(=O)c1snc(C(N)=O)c1N)C(C(=O)NC1CCCC1)c1ccc(O)c(OC)c1 (stereo unspecified) | 23 | -2%[0.0935 µM] | 4 | 2 | -3% | 2%
O=C(COC(=O)c1ccc2c(c1)OCO2)Nc1cccc(F)c1 | 5 | -1% | 2 | -4 | 6% | -11%
CCc1ccc(-n2nc(C)c3c(C(=O)Nc4cc(C)ccc4C)cc(C)nc32)cc1 | / | -1% | / | / | ? | ?
COc1ccc(C=C2c3ccccc3C(=O)c3ccccc32)c(OC)c1 | / | 13% | / | / | / | /
O=C1Cc2ccccc2Sc2cc(OCCCN3CCCCC3)ccc21 | -4 | 0% | -20 | 0 | ? | ?
O=[N+]([O-])c1ccc(O)c(NC(=S)Nc2ccccc2)c1 | -5 | -1% | -14 | 11 | -12% | -22%
CCn1c(SCC(=O)Nc2cc(C)on2)nc2c(c1=O)SC(C)C2 (stereo unspecified) | 1 | 3% | 1 | 15 | ? | -16%
O=C(c1ccc([N+](=O)[O-])o1)N1CCCCCC1 | -4 | -2% | 6 | -1 | -13% | ?
O=C(C[C@@H]1C[C@H]2c3cc(NC(=O)NC4CCCCC4)ccc3O[C@H]2[C@H](CO)O1)NC1CCCCC1 | 0 | / | -8 | ? | 15µM* | ?
COC(=O)[C@@]1(Cc2ccc(F)cc2)[C@H]2c3cc(C(=O)N(C)C)n(Cc4ccccc4)c3C[C@H]2CN1C(=O)c1ccccc1 | -5 | 5% | -10 | -22 | 21µM* | 5.2µM*
CNC(=S)N=Nc1c(O)[nH]c2ccc(C(C)C)cc12 | -28 | 3% | ? | 0 | 18µM* | ?
CCOC(=O)c1c(C)[nH]c(N=Nc2cccc(OC)c2)c1C | 0 | 8% | -4 | -67* | ? | -5%
Cc1ccc(S(=O)(=O)C(F)(F)F)cc1NC(=O)c1cccnc1 | 4 | 0% | 4 | -2 | -13% | -5%
CN(C)c1cc(-c2ccccc2)nc(-c2ccccc2)n1 | 10 | / | 1 | -18 | 11% | -3%
CCn1ncc(Br)c1C(=O)Nc1cc(C)cc(C)c1 | 27 | 0% | 7 | -5 | ? | ?
CN(C)S(=O)(=O)N1CCN(c2ccnc3cc(Cl)ccc23)CC1 | 5 | / | -3 | ? | 13µM* | 23µM*
O=C(O)c1ccccn1 | -66* | -2% | ? | 10 | -1% | 11%
CC(C)Cc1nc(N2CCN(C(=O)c3ccco3)CC2)c(C#N)c2c1CCCC2 | -14 | 7% | -8 | -27 | ? | 23µM*
SMILES | CtBP-E1A blk | TDP1 block | Six1-Eya2 blk | IL-1B inflam inh | DT40 TDP1 no CPT | TDP1 cell CPT
Cc1ccc(S(=O)(=O)N2[C@@H](Cc3ccccc3)CO[C@H]2CC(=O)c2ccc(F)cc2)cc1 | 1 | / | -1 | -14 | ? | 23µM*
O=C(Nc1ncccc1O)c1c(O)c2ccccc2[nH]c1=O | / | 1% | -8 | 31 | ? | ?
Cc1nc(SCC(=O)c2ccccc2)n[nH]1 | 6 | 10% | 3 | -3 | -16% | -3%
Cc1ccc(NC2=CC(=O)CC(c3ccccc3)C2)cc1 (stereo unspecified) | 2 | / | -11 | -1 | 3.7µM* | 2.9µM*
CCCCC(=O)N(C)c1c(CC)nc2c(OCCC3CCCCC3)cccn12 | -5 | / | -2 | -68* | 16µM* | ?
CCN(CC)S(=O)(=O)c1ccc(N/N=C/c2ccc(OC)c(OC)c2OC)nc1 | 0 | -8% | -9 | 5 | 18µM* | ?
CCOc1ccccc1CNC(=O)C1CCN(S(=O)(=O)c2ccc3c(ccn3C)c2)CC1 | / | 5% | / | / | ? | ?
CCOC(=O)c1sc2nc3c(SCC(=O)O)cc(C(=O)c4ccccc4O)cn3c(=O)c2c1C | 1 | 3% | 6 | 15 | 3% | 6%
CC(C)N(Cc1nc(-c2ccc(Cl)cc2)no1)C(=O)CCC1CCCC1 | 16 | -5% | 14 | 6 | ? | ?
CCc1ccc(C2C(C#N)=C(N)C(C#N)(C#N)C3=CCC(C(C)(C)C)CC32)cc1 (stereo unspecified) | -4 | 0% | -5 | -58* | 15µM* | ?
OCC[C@H]1C[C@H](O)[C@@H](O)[C@@]2(OCc3ccccc32)O1 | -1 | -3% | 1 | 17 | 20% | 1%
